Compounds with a hit are over-represented: about 3.1% of the library has one in this group of screens.
EBV LMP1 NFkB: EBV LMP1-driven NF-kappaB luciferase reporter inhibitors, primary screen, cell-based, luminescence, single point. AID 504558, 2011. 0.69% of 350,000 active. LMP1-induced NF-kappaB luciferase reporter cells. inhibition, % at 12.5 µM; in the data active = inhibition above about 41%; inconclusive = no clear call, values can overlap the other calls;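 note: 0% = neutral control wells and 100% = reference inhibitor control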
TWEAK Fn14 block: inhibitors of TWEAK-Fn14 signaling, primary screen, luciferase reporter cells, uHTS; TWEAK-stimulated Fn14 reporter cells, luciferase luminescence, 8 h; inhibition, % at 10 µM; 2% of 360,000 active; AID 1159606, 2016; in the data active = inhibition above about 50%
EWS-Fli block: EWS/Fli-driven NR0B1 reporter inhibitors, primary screen, A673 cells, NR0B1 luciferase, luminescence, MLPCN library. 0.67% of 350,000 active. inhibition, % at 12.6 µM. viability-normalised. AID 651661, 2012;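 active = mean inhibition of at least 50% after viability correction, with every replicate also passing that limit; inconclusive = mean reaches 50% but only one of two replicates passes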;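 note: firefly luciferase signal divided by Alamar Blue viability fluorescence both relative to DMSO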
LGR2 antag: inhibitors of bursicon-induced LGR2 CRE-luciferase signal, primary screen, cell-based, HEK293, CRE-luciferase reporter, bursicon stimulation | AID 720647, 2013 | inhibition, % at 9.99 µM | Drosophila bursicon receptor LGR2 (rickets) | bursicon-stimulated, 4 h | 0.35% of 380,000 active;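 active = drop in luminescence signal, shown as inhibition above about 50% in the replicate tests, limit read from the data, passing the limit was not always enough; inconclusive = probably only some replicates passing the limit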;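 note: agonist challenge used bursicon conditioned medium at about half maximal strength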
TROY NFkB inh: inhibitors of TROY-driven NF-kB signaling, primary screen, Q293 LMP1-TROYcd cells, NF-kB luciferase, uHTS; Q293 LMP1-TROYcd NF-kB luciferase reporter, 4 h; inhibition, % at 10 µM; 0.98% of 360,000 active; AID 1347056, 2019;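 active = compounds whose plate-normalised and pattern-corrected inhibition of the luciferase reporter signal at the single screening dose is 50% or more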
PAX8 reporter: inhibitors of PAX8-driven TPO luciferase reporter, primary screen, RMG-I cells, single concentration. SteadyGlo, 24 h. inhibition, % at 12.6 µM. 1.2% of 360,000 active. AID 652154, 2013;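 active = mean replicate inhibition at least 60% with every replicate also reaching 60%; inconclusive = only one of the two criteria is met; inactive = mean below 60% and not all replicates reaching 60%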;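 note: luciferase light reporting Pax8 driven TPO promoter activity; plate controls were median of neutral control wells for no effect and mitoxantrone controls for full effect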
DNA binder FP: DNA binders by acridine orange displacement, dose response, counter-screen for EWS/Fli inhibitor project, biochemical, fluorescence polarization, cherry-pick. shares compounds with EWS-Fli block. salmon sperm DNA acridine orange fluorescence polarization. AC35, µM (titrated, usually from 68 µM), without a hit: at the top dose activity change, negative = DNA binding. 2% of 640 active. AID 720586, 2013;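 active = fitted curve reaches a 35% signal fall AC35 below twice the sample's top valid tested dose, actives reach about 48 µM in these data; inactive = the rest, including activity in the rising direction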;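 note: lower polarization ratio signals compound binding to DNA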
Starred values were filed as active, the others as inactive.

Screening CCCC#Cc1cnc2c(c1)C(=O)N([C@@H](C)CO)C[C@H](C)[C@H](CN(C)C(=O)C1CCOCC1)O2 returned EWS-Fli block -7.1 and LGR2 antag 5.4.
Screening CO[C@H]1CN(C)C(=O)c2ccc(NC(C)=O)cc2OC[C@@H](C)N(C(=O)Cc2cccnc2)C[C@H]1C returned EWS-Fli block -2.9, LGR2 antag 11.9 and PAX8 reporter -0.2.
Screening C[C@H](CO)N1C[C@H](C)[C@H](CN(C)C(=O)c2cccnc2)Oc2cc(C#CC3(O)CCCC3)ccc2S1(=O)=O returned EWS-Fli block -1.6, LGR2 antag 10.6 and PAX8 reporter -11.3.
For CCN(CC)c1ccc(/C=C2/C(=O)ON=C2C)cc1 the results were EBV LMP1 NFkB 13.8, TWEAK Fn14 block -5.9, EWS-Fli block -4.2, LGR2 antag -54.1, TROY NFkB inh -71.1 and PAX8 reporter 4.8.
Cc1cc(C)n(CCNC(=O)c2cc(COc3ccc4ncccc4c3)on2)n1 was read as EBV LMP1 NFkB 0.7, TWEAK Fn14 block 9.5, EWS-Fli block 3.0, LGR2 antag -5.0, TROY NFkB inh 13.4 and PAX8 reporter 15.8.
Cc1ccccc1S(=O)(=O)N1CC[C@@H]2[C@@H](CO)Nc3ccc(-c4ccc(C#N)cc4)cc3[C@@H]21 was read as EWS-Fli block 54.4*, LGR2 antag -1.6, PAX8 reporter 24.0 and DNA binder FP -16.8%.
Screening CC(Oc1cccc(Cl)c1)C(=O)NCCCCc1ccccc1 (stereo not drawn) returned EBV LMP1 NFkB 0.6, TWEAK Fn14 block -8.0, EWS-Fli block 87.4*, LGR2 antag -19.2, TROY NFkB inh 0.5, PAX8 reporter -3.5 and DNA binder FP 1.0%.
`CCCC(=O)OCC(=O)NCc1ccc(Cl)cc1` gave EBV LMP1 NFkB -0.3, TWEAK Fn14 block -0.6, EWS-Fli block 5.5, LGR2 antag -11.9, TROY NFkB inh 4.0 and PAX8 reporter 12.1.
For CCCCCCN(C(=O)CCCCCN1C(=O)NC(c2ccc(Cl)cc2)C(C(=O)OCc2ccccc2)=C1C)C(C(=O)NCCCC)c1ccc(OCC(=O)OC)c(C(=O)OC)c1 (stereo not drawn) the results were EWS-Fli block 66.0*, LGR2 antag 3.7, PAX8 reporter 58.5 and DNA binder FP -0.1%.
For O=C(COC(=O)c1ccc[nH]c1=O)Nc1ccc(N2CCCCC2)cc1 the results were EBV LMP1 NFkB 46.0*, TWEAK Fn14 block 87.5*, EWS-Fli block 75.4*, LGR2 antag -6.9, TROY NFkB inh 56.0*, PAX8 reporter 18.4 and DNA binder FP -10.7%.
For COc1ccc(NC(=O)Nc2ccc3c(c2)C(=O)N(C)C[C@@H](OC)[C@H](C)CN[C@@H](C)CO3)cc1 the results were EWS-Fli block -4.6, LGR2 antag -0.6 and PAX8 reporter 9.1.
`Cc1cc(C)n(-c2ccc(C(=O)Nc3ccc4c(c3)OCCO4)cc2)n1` gave EBV LMP1 NFkB 13.3, TWEAK Fn14 block 18.9 and TROY NFkB inh -24.3.
`O=C(NC(=S)Nn1cnnc1)c1ccccc1Cl` gave EBV LMP1 NFkB -7.6, TWEAK Fn14 block -8.2, EWS-Fli block -1.9, LGR2 antag 10.5, TROY NFkB inh 9.6 and PAX8 reporter 8.6.
Screening O=C(NC(c1ccc(F)cc1)c1ccc2ccccc2n1)C1CCN(Cc2ccc3ccccc3n2)CC1 (stereo not drawn) returned TWEAK Fn14 block -11.2, EWS-Fli block 12.2, LGR2 antag -16.0, TROY NFkB inh -3.7 and PAX8 reporter 9.3.
Screening O=C(CCN1C(=O)C2CCCCC2C1=O)Nc1nc2c(F)cc(F)cc2s1 (stereo not drawn) returned EBV LMP1 NFkB -23.9, TWEAK Fn14 block 1.5, EWS-Fli block -57.0, LGR2 antag -47.9, TROY NFkB inh -12.4 and PAX8 reporter -171.9.
`Cc1ccc(NC(=O)COC(=O)c2ccc3c(c2)OCO3)cc1S(=O)(=O)N1CCCCC1` gave EBV LMP1 NFkB -5.7, TWEAK Fn14 block 0.9, EWS-Fli block 71.9*, LGR2 antag 11.6, TROY NFkB inh 17.7, PAX8 reporter 2.8 and DNA binder FP -5.1%.
For Cc1ccc(-n2nnnc2-c2cnc(N3CCCC3)nc2C(F)(F)F)cc1 the results were EBV LMP1 NFkB 2.3, TWEAK Fn14 block 33.1, TROY NFkB inh 21.4 and PAX8 reporter 25.4.
C/C(=N\NC(=O)c1n[nH]c2c1CCC2)c1cccs1 was read as EBV LMP1 NFkB 74.1*, TWEAK Fn14 block 95.8*, EWS-Fli block 82.0*, TROY NFkB inh 62.7*, PAX8 reporter 102.1* and DNA binder FP 5.4%.
Screening COc1ccc(-c2ccc3c(c2)[C@H]2[C@H](CCN2S(=O)(=O)c2ccc(OC)cc2)[C@@H](CO)N3C)cc1 returned EWS-Fli block 54.7*, LGR2 antag 12.1, PAX8 reporter 79.4* and DNA binder FP 5.0%.
For O=C(CCCN1C(=O)/C(=C\c2cccs2)SC1=S)NNC(=O)c1ccncc1 the results were EBV LMP1 NFkB -3.8, TWEAK Fn14 block -14.9, EWS-Fli block 24.5, LGR2 antag -9.3, TROY NFkB inh 11.3 and PAX8 reporter 22.5.
CC(C)c1ccc(OCc2cccc(C(=O)N/N=C/c3cccnc3)c2)cc1 was read as EBV LMP1 NFkB 62.5*, TWEAK Fn14 block -12.9, EWS-Fli block 80.5*, LGR2 antag 45.4, TROY NFkB inh -7.2, PAX8 reporter 29.6 and DNA binder FP -4.1%.
C[C@@H]1CN([C@@H](C)CO)C(=O)c2cc(NC(=O)Cn3cnnn3)ccc2O[C@H]1CN(C)Cc1ccccc1 was read as EWS-Fli block 0.9, LGR2 antag -3.7 and PAX8 reporter -5.7.
For COC(=O)C[C@@H]1CC[C@@H]2[C@H](COc3ccc(NC(=O)c4cc(F)cc(F)c4)cc3C(=O)N2C)O1 the results were EWS-Fli block 61.0*, LGR2 antag -16.7, PAX8 reporter -17.0 and DNA binder FP -5.0%.
For O=C(Nc1ccccc1)C1Cc2c(-c3cccc(F)c3)ccnc2O1 (stereo not drawn) the results were TWEAK Fn14 block -13.7, EWS-Fli block -8.2, LGR2 antag -21.9, TROY NFkB inh 8.7 and PAX8 reporter 2.6.
For CCNC(=O)C(Sc1ccccc1)c1ccccc1 (stereo not drawn) the results were EBV LMP1 NFkB -1.8, TWEAK Fn14 block 3.5, TROY NFkB inh 6.2 and PAX8 reporter -9.8.
Cc1ccc2c(c1)C(=O)N1[C@H]3c4cc(Br)ccc4OC[C@@H]3[C@H](c3ccccc3)[C@]1(C)C(=O)N2 was read as EBV LMP1 NFkB 1.2, TWEAK Fn14 block 7.1, EWS-Fli block 56.1*, LGR2 antag -3.7, TROY NFkB inh -14.9, PAX8 reporter 28.4 and DNA binder FP 2.4%.

Assay outcomes: PubChem BioAssay, several laboratories
